The panel holds about 83,000 compounds, 20% with a hit somewhere; the sample as a whole holds those more often.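 Plates (96-well) were seeded with cells, treated with compound at one concentration, and incubated for 48 hours before percent growth was determined.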 Values without a mark were called inactive. Activity calls are given as the source filed them. How the source made its calls: active means growth percent below 10; inactive means the rest.
system: HL-60(TB) leukemia; test: NCI-60 one-dose screen, 48 h (100 = growth as untreated, 0 = no growth, -100 = all killed); details: 10 µM unless noted

SMILES | growth
COc1cccc(-c2nc3sccn3c2-c2ccnc(NCCNC(=O)c3ccccc3)n2)c1 | 94.2%
CCOC(=O)C1=C(N)Oc2c(sc3c(C)cccc23)C1c1ccc(F)cc1 (centres undefined) | -39.3% (active)
C/C(=N\NC(=O)CC#N)c1cc2cc(Cl)ccc2o1 | 99.4%
CCc1cc(Cc2cc(CC)cc(C(C)(C)C)c2O)c(O)c(C(C)(C)C)c1 | 58.1%
CC(=O)NC1=C(C#N)C(c2ccccc2Cl)c2c(ccc3ccccc23)O1 (centres undefined) | 29.7%
O=C(Cc1ccc(/C=C/C(=O)c2ncc[nH]2)cc1)Nc1ccc(S(F)(F)(F)(F)F)cc1 | 42.1%
OCC1OC(n2cnc3c(Cl)ncnc32)CC1O (centres undefined) | 121%
COc1ccc(Oc2nc(Nc3ccc(N4CCOCC4)nc3)ncc2NC(=O)c2cc(OC)cc(OC)c2)cc1 | 75%
COc1ccc(-c2c(C#N)cnc(N)c2-c2nc3cc(C)c(C)cc3[nH]2)cc1 | 89.4%
C=C1C(=O)O[C@H]2[C@H]1CC/C(CNC(=O)/C=C/c1ccccc1)=C\CC[C@@]1(C)O[C@@H]21 | -31.3% (active)
N#CC1C(C#N)C(C(=O)c2ccc(Br)cc2)N2c3ccccc3C=CC12 (centres undefined) | 94.3%
COc1ccc(-n2c(/C=C/c3ccc(O)c(OC)c3)cc(/C=C/c3ccc(O)c(OC)c3)nc2=O)cc1 | 33.7%
Nc1c(C(=O)Nc2ccccc2F)sc2nc3c(cc12)C(=O)CCC3 | 33.9%
O=C(Oc1cccnc1)c1ccsc1Nc1ccnc(C(F)(F)F)c1 | 25.9%
C[n+]1cccc(NC(=O)c2ccc3ccc4ccc(C(=O)Nc5ccc[n+](C)c5)nc4c3n2)c1 | 61.4%
O=C1Nc2cc(-c3cccc(O)c3)ccc2/C1=C/c1ccc[nH]1 | 6.76% (active)
C/C(O)=C(\C=N\C(N)=S)C(=O)Nc1ccccc1 | 105%
CS(=O)CC1=NC(=N)N=C1CS(C)=O (centres undefined) | 91.2%
Cc1ccc(-c2nc(C#N)c(S(=O)(=O)N(C)CCO)o2)cc1 | -18.1% (active)
O=Cc1[nH]c(Sc2ccccc2)c2ccccc12 | 12.1%
Cc1ccc(-c2c(Br)c(OC(=O)CO[C@@H]3C[C@H](C)CC[C@H]3C(C)C)c(-c3ccc(C)cc3C)c(Br)c2OC(=O)CO[C@H]2C[C@@H](C)CC[C@@H]2C(C)C)c(C)c1 | 101%
O=C(COc1cccc(/C=C2/Oc3ccccc3C2=O)c1)Nc1nccs1 | -72.9% (active)
CC(C)c1ccc2nc3ccc(C(=O)NCCN4CCN(c5ccccc5)CC4)cn3c(=O)c2c1 | 74.9%
CC(CO)(CO)C(=O)O | 108%

Reference: PubChem BioAssay (NCI)
